# Paper PMC4336329 (PLoS ONE, 2015)
# Screen size: about 310,000 compounds; about 14,000 (4.5%) showed an effect of 50% or more. The effect is printed as a negative number. Only a selection was taken, and strong results are over-represented in it overall.
# Target: human ether-à-go-go-related gene (hERG) potassium channel (human, UniProt Q12809)
# Test: primary screen, population patch clamp on CHO cells stably expressing hERG; higher = less effect of the substance
# 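Further: peak tail current of the secondary pulse compared with the same well before compound.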
# Chain of human ether-à-go-go-related gene (hERG) potassium channel (Q12809 whole entry, looked up): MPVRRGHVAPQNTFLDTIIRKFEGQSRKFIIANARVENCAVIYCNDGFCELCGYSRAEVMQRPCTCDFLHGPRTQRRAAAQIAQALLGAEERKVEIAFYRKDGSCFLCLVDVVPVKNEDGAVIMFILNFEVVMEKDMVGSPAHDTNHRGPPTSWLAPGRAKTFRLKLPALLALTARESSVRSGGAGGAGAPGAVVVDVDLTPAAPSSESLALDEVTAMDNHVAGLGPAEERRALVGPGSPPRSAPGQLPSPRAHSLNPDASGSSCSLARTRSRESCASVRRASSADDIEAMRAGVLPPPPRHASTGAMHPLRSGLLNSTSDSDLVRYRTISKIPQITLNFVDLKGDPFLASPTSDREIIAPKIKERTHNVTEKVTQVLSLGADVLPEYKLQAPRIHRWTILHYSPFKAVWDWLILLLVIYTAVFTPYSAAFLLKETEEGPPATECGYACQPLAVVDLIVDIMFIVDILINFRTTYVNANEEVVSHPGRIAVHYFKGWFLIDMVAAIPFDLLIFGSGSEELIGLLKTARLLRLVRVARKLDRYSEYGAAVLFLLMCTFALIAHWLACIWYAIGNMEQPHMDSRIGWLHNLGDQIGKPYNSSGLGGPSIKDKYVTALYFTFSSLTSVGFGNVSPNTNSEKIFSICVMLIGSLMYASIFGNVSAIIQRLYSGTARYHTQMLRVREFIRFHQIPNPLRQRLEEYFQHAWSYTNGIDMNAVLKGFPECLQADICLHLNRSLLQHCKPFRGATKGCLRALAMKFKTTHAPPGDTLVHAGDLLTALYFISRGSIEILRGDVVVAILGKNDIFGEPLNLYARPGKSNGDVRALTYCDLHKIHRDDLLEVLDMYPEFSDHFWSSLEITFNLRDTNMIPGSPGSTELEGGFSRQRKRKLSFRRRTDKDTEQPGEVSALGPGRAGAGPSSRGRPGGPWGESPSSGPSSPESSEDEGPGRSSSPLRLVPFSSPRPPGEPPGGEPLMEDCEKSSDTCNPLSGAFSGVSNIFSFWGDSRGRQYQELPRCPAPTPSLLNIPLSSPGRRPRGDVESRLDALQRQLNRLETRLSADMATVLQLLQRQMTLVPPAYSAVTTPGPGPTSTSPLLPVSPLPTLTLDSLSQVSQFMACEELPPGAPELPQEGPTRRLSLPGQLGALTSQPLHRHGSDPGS
row,Compound,"hERG current change (%, negative = inhibition) at 10uM"
1,COc1ccccc1N1CCN(C(=O)c2ccc(Cl)c(S(=O)(=O)NCc3ccco3)c2)CC1,-14.2%
2,CS(=O)(=O)NCCCCNc1ccc(C(F)(F)F)cc1[N+](=O)[O-],-56.8%
3,CCn1cc(C(=O)NCCCN2CCCC(C)C2)c(=O)c2cc(S(=O)(=O)N3CCOCC3)ccc21 (stereo not drawn),14.6%
4,CCc1nnc(NC(=O)CSC(=S)N2CCOCC2)s1,14.6%
5,O=C(CCNC(=O)C1CCN(S(=O)(=O)c2ccc(F)cc2)CC1)Nc1nccs1,15.5%
6,CCc1ccc(NC(=O)[C@@H](NC(=O)[C@@H]2Cc3ccccc3CN2)C(C)CC)cc1 (stereo partly drawn),-13.6%
7,COc1cccc(C(=O)N2CCN(C(=O)Cc3ccccc3)CC2)c1.O=C(O)C(=O)O,-0.00122%
8,COc1ccc(C(=O)N/C(=C/c2ccco2)C(=O)NCc2ccco2)cc1,-30.1%
9,O=c1oc2ccccc2n1CCn1c2ccccc2c2nc3ccccc3nc21,10.7%
10,O=C(c1cnccn1)N1CCN(C/C=C/c2ccccc2)CC1,-16.6%
11,COc1ccc(S(=O)(=O)N2CCC(C(=O)Nc3ccccc3N3CCCCC3)CC2)cc1OC,3.04%
12,CCOC(=O)NC(N(O)c1cccc(Cl)c1)C(Cl)(Cl)Cl (stereo not drawn),-74.2%
13,CN(C(=S)Nc1ccc(SC(F)F)cc1)C(c1ccccc1)c1ccccc1,-0.128%
14,CCCCCOc1ccc(NC(=O)C(=O)NCCCn2ccnc2)cc1,2%
15,OCC1(CCOc2ccccc2)CCN(C2Cc3ccccc3C2)CC1,-72.8%
16,Cc1cc(Oc2ccccc2)nc(SCC(=O)Nc2ccccc2)n1,19.4%
17,COc1ccc(C2=NN(C(=O)CN3CCOCC3)C(c3nc4ccccc4[nH]3)C2)cc1 (stereo not drawn),-8.74%
18,CCc1ccc(CNC(=O)c2cc3c(C)nc4ccccc4c3o2)cc1,-11.5%
19,Nn1c(SCc2c(F)cccc2F)nnc1-c1ccccn1,2.69%
20,CN1CCN(CC(=O)Nc2nc3ccccc3s2)CC1.O=CO,-5.53%
21,O=C(NCc1ccccc1)/C(=C\c1ccc(O)cc1)NC(=O)c1ccco1,-20.7%

row,Compound,"hERG current change (%, negative = inhibition) at 10uM"
1,Cc1ccc(-c2noc(CN3C(C)CCCC3C)n2)cc1 (stereo not drawn),2.64%
2,Cc1c(C(=O)N2CCN(c3ccc(F)cc3)CC2)sc2nc(-c3ccccc3)cn12,-13.4%
3,O=C(Cn1c(=S)[nH]c2ccccc2c1=O)NCCc1ccccc1,16%
4,Cc1cc(F)ccc1S(=O)(=O)N1CCCCC1CCNC(=O)C(=O)NCc1ccccn1 (stereo not drawn),-61.4%
5,CC[C@@H](C)C(NC(=O)OC(C)(C)C)c1cn([C@@H](CCC(=O)OC(C)(C)C)C(=O)N2CCN(C(=O)OC(C)(C)C)CC2)nn1 (stereo partly drawn),-17.6%
6,Cn1c(N)c(C(=O)COC(=O)CCC2CCCCC2)c(=O)n(C)c1=O,-73.6%
7,COC(=O)CN1C(=O)COc2ccc(S(=O)(=O)N3CCCCCC3)cc21,-7.44%
8,CCCC(NCC(O)COc1ccc(-c2ccccc2)cc1)c1ccccc1 (stereo not drawn),10.3%
9,CCOC(=O)c1c(C)n(C)c2ccc(O)c(CN(CC)CC)c12.Cl,-20%
10,CCCCn1c(SCC(=O)Nc2cccc(OC)c2)nc2ccc(N3CCOCC3)cc2c1=O,-9.77%
11,COc1cccc(N/C(=N/C(=S)Nc2ccc(C)cc2C)Nc2nc(C)cc(C)n2)c1,0.704%
12,CCc1ccc(NC(=O)N(CCCN2CCOCC2)Cc2cccs2)cc1,-52.8%
13,CN(C)c1ccc(/C=C(/NC(=O)c2ccccc2)C(=O)NCCN2CCOCC2)cc1,4.15%
14,COC(=O)c1ccccc1NC(=O)c1ccc(NS(C)(=O)=O)cc1,-36.1%
15,CC(/C=N/n1c(-c2cc(C)[nH]n2)n[nH]c1=S)=C\c1ccccc1,14.7%
16,CCN(CC)S(=O)(=O)c1ccc(C)c(NC(=S)N2CCN(C/C=C/c3ccccc3)CC2)c1,-2.74%
17,COCCCN(C(=S)Nc1cc(C)cc(C)c1)C(C)c1ccncc1 (stereo not drawn),-41%
18,COc1ccc2[nH]c(C)c(C(=O)CN3CCN(C/C=C/c4ccccc4)CC3)c2c1,-25.8%
19,C=CCOc1ccccc1CN1CCCCCC1,-18.9%
20,CCOC(=O)c1c(CN2CCN(CCO)CC2)n(C)c2cc(Br)c(OC)cc12,-11.3%
21,O=C(C1CCCCC1)N1CCc2[nH]c3ccc(F)cc3c2C1,-3.94%
